Measurements from the supplement of paper PMC10503962.

tested on: Trichuris muris adult worms; assay: mean motility score (Paragon pixel variance) of adult worms (arbitrary units); higher = more motile worms, i.e. less anthelmintic effect; extreme values may be limits of the assay; conditions: 100 µM; 24 h
In short: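 Each drug was tested with three worms in three wells, run over three separate occasions and vehicle and positive controls included. The worms were single adult Trichuris muris from infected NOD SCID mice, held for 24 h at 37°C and 5% CO2 in 100 μL RPMI-1640 with antibiotics and drug at 100 μM (1% v/v DMSO) in 96-well plates. Motility score was derived by Paragon pixel-variance analysis of films from an automated phenotyping platform and averaged over replicate wells.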

SMILES | mean motility score
CO/N=C(\C(=O)N[C@@H]1C(=O)N2C(C(=O)[O-])=C(COC(N)=O)CS[C@H]12)c1ccco1.[Na+] [cefuroxime sodium] | 2610
Nc1ccc(C(=O)Oc2ccccc2)c(O)c1 [phenyl aminosalicylate] | 1040
Oc1nc2ccccc2n1CCCN1CCC(n2c(O)nc3cc(Cl)ccc32)CC1 [domperidone] | 3910
Nc1cc(C(F)(F)F)c(-c2cc(N3CCOCC3)nc(N3CCOCC3)n2)cn1 [buparlisib] | 3960
OCCN1CCN(CCCN2c3ccccc3Sc3ccc(Cl)cc32)CC1 [perphenazine] | 175
CCCN1CCCC[C@H]1C(=O)Nc1c(C)cccc1C [ropivacaine] | 2600
Nc1ccc(S(=O)(=O)NC(=O)c2ccccc2)cc1 [sulfabenzamide] | 4050
c1ccc(-c2ccc(C(c3ccccc3)n3ccnc3)cc2)cc1 (centres undefined) [bifonazole] | 20
CC(C)NCC(O)c1ccc(NS(C)(=O)=O)cc1.Cl (centres undefined) [sotalol hydrochloride] | 2900
CCn1cc(C(=O)O)c(=O)c2cc(F)c(N3CCNC(C)C3)c(F)c21 (centres undefined) [lomefloxacin] | 3840
CCCCc1oc2ccccc2c1C(=O)c1cc(I)c(OCCN(CC)CC)c(I)c1 [amiodarone] | 2080
NC(N)=O [urea] | 4760
NS(=O)(=O)c1cc2c(cc1Cl)NCNS2(=O)=O [hydrochlorothiazide] | 3580
CCC(NC(C)C)C(O)c1ccc(O)c2nc(O)ccc12.Cl (centres undefined) [procaterol hydrochloride] | 2060
